# Bioassay records (PubChem)
# L929 necroptosis = blocks zVAD induced death of L929 cells. L929 zVAD necroptosis rescue, ATP luminescence, 24 h; with zVAD 60 µM. viability rescue, % at 10 µM. 0.38% of 220,000 active. AID 1377;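 active = activation, scaled between plate controls, above about 75%, limit read from the data; inactive = activation under that limit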;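 also: 0% = zVAD with DMSO and 100% = DMSO alone without zVAD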
# Calb FLC = C. albicans growth modulation with fluconazole; C. albicans CaCi-2 (fluconazole-resistant clinical isolate) + fluconazole, Alamar Blue growth, 48 h; 0.57% of 300,000 active; growth inhibition, % (concentration not given with the values); AID 1979;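 active = growth inhibition above about 58% in most replicates, limit read from the data, passing the limit was not always enough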;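 also: all wells also contain fluconazole at 8 µg/ml as a sub-toxic cotreatment; 0% = median of DMSO wells and 100% = median of geldanamycin control wells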
# HIF act = HIF pathway transcriptional activation. activation, % at 7.5 µM (by protocol). 0.32% of 300,000 active. U2OS HRE-luciferase reporter, luminescence; normalized: DMSO 0%, desferrioxamine 100%. AID 1910;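 active = mean activation of at least 10% of the iron chelator positive control signal, with at least half of replicates also reaching 10%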
# TNF necrop inh = TNF-alpha cell death inhibition in Jurkat FADD-/- cells | Jurkat FADD-/- TNF necroptosis rescue, ATP luminescence, 24 h; 0 = TNF only, 100 = no-TNF cells | activation (protection from cell death), % at 10 µM | 0.068% of 220,000 active | AID 463075;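 active = activation, meaning protection from cell death, of at least 50% relative to plate controls; inactive = activation below 50%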;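 also: necroptosis triggered by 40 ng/mL TNF-alpha added together with compound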
# The depositor's hits bear a star; ? = inconclusive; · = no result given. The list is not random: actives were taken first. Their share in the collection is about 1.1%.
SMILES,L929 necroptosis,Calb FLC,HIF act,TNF necrop inh
COc1ccc(C(=O)Nc2ccccc2C(=O)Nc2ccccc2C(=O)O)cc1,·,80.5*,0.5,·
CCOC(=O)N1CCN(C(=O)CCNS(=O)(=O)c2cc(Br)cnc2N)CC1,86.3*,?,-0.2,18.1
Cc1cccc(CCNC(=O)C2CCCN(c3cnccn3)C2)c1 (centres undefined),·,-6.3,0.6,·
O=C(CSc1nnc(CNC(=O)c2c(F)cccc2F)o1)c1ccccc1,·,-4.3,-0.2,·
Cc1ccc(S(=O)(=O)Nc2ccc(SC(F)F)cc2)c(C)c1,0.2,-8.5,-0.2,1.4
Cc1cnc(NC(=O)C2COc3ccccc3O2)s1 (centres undefined),1.1,-14.7,-1.9,75.9*
CCCC(=O)Nc1ccc(C(=O)NNC(=S)NC(=O)c2cccs2)cc1,0.3,-6.0,-0.4,-2.6
CC(=O)c1cc(C(=O)N2CCc3c([nH]c4ccccc34)C2C2CCCCC2)[nH]n1 (centres undefined),1.9,90.9*,0.4,1.9
Cc1ccc(C)c(S(=O)(=O)NCc2ccc3c(c2)OCO3)c1,·,1.8,-0.5,·
CCc1ccccc1N(C)S(=O)(=O)c1cc(-c2cc(C)no2)ccc1OC,·,52.8,-0.2,·
CC(=O)Nc1cccc(NS(=O)(=O)c2cn(C)c(=O)n(C)c2=O)c1,·,3.2,0.1,·
COc1ccc(C(=O)NN/C(C)=C/C(=O)C(F)(F)C(F)(F)C(F)(F)F)cc1,3.3,94.4*,0.4,0.1
O=C(CSc1n[nH]c(-c2ccccn2)n1)Nc1ccccc1F,·,1.6,0.2,·
NC(=O)c1c(NC(=O)c2ccncc2)sc2c1CCCC2,59.4,73.2*,3.7,-1.3
CCN(CC)c1ccc(NC(=S)Nc2ccc(F)cc2)cc1,-1.5,-37.2,3.8,-0.5
Cc1nc(C)c(C(=O)N/N=C/c2cc(Br)ccc2O)s1,2.0,89.0*,28.9*,-11.9
c1ccc(CSc2ncccn2)cc1,0.2,-17.3,·,-1.4
COc1cc(/C=C\C(=O)O)cc(S(=O)(=O)N2CCCCCC2)c1OC,·,-0.1,0.8,·
CCN(CC(=O)Nc1ccc(NC(C)=O)cc1)C(=O)/C=C/c1c(C)nn(-c2ccc(F)cc2)c1C,·,-0.2,1.1,·
COc1ccccc1NC(=O)c1ccc(S(=O)(=O)N2CCC(C)CC2)cc1,·,12.3,-0.3,·
COCC(=O)Nc1nc2n(n1)C(c1ccccc1Cl)CC(c1ccc(OC)cc1)N2 (centres undefined),0.1,110.5*,-0.2,0.6
Cc1ccccc1NC(=S)Nc1ccc2cn[nH]c2c1,-1.2,-7.3,4.9,-4.9
O=C(CSc1nnc(-c2ccc(Br)cc2)o1)Nc1cccc(C(=O)O)c1,·,2.3,-4.5,·
NC(=O)c1c(NC(=O)c2ccncc2)sc2c1CCCCCC2,·,7.7,0.9,·
CCOC(=O)C1(C)NC(c2cccs2)C2C(=O)N(c3ccc(OC)cc3)C(=O)C21 (centres undefined),2.2,-8.6,-0.2,-0.2
SMILES,L929 necroptosis,Calb FLC,HIF act,TNF necrop inh
O=C(CCN1C(=O)S/C(=C\c2ccc(F)cc2)C1=O)Nc1ccc(C(=O)O)c(O)c1,·,6.1,29.6*,·
CC(=O)Nc1ccc(C(O)(C(F)(F)F)C(F)(F)F)cc1,6.0,3.1,-0.6,0.2
CCCOc1ccc(C(=O)NNC(=S)NC(=O)c2ccccc2)cc1,·,71.2,0.9,·
COc1ccc(OC)c(NC(=O)CCc2nnc3ccc(NCc4ccco4)nn23)c1,·,-3.0,17.3*,·
O=C(NCC1CCCO1)c1cc(-c2ccccc2F)no1 (centres undefined),·,7.1,13.5*,·
COc1ccc(/C=C/C2=CC(C)(C)NC(=S)N2)cc1,1.7,17.9,1.0,-4.0
COc1cccc(NC(=O)COc2ccc3c(c2)CCC3)c1,-0.4,100.5*,3.2,0.6
O=C1SCCC1NC(=O)C(c1ccccc1)c1ccccc1 (centres undefined),-0.7,4.6,-0.1,-0.5
CC(=O)c1ccc(N(CC(=O)NC2CCCCC2)C(=O)CNC(=O)c2ccco2)cc1,·,2.2,-0.2,·
Cc1ccccc1OCC(=O)NCC(c1cccs1)N1CCOCC1 (centres undefined),·,5.6,-0.1,·
CN(CC(=O)Nc1ccccc1Oc1ccccc1)Cc1ccccc1F,-0.2,5.8,129.3*,-3.9
O=[N+]([O-])c1ccc(C2CCCC/C2=N/OCc2ccc(F)cc2)c([N+](=O)[O-])c1 (centres undefined),0.8,115.2*,-0.6,0.5
Cc1cc(OC(=O)c2ccc3ccccc3c2)c([N+](=O)[O-])c(=O)[nH]1,1.3,2.1,-0.3,2.1
Cc1csc(NC(=O)C2COc3ccccc3O2)n1 (centres undefined),0.2,1.4,-2.8,3.4
CCOC(=O)Cn1c(C(=O)OCC)cc2sccc21,1.0,-18.0,0.4,0.5
S=c1[nH]nc(-c2ccco2)n1/N=C/c1cccs1,-0.7,50.3,58.3*,0.4
Cc1ccc(N=Nc2ccc(O)c(/C=N\NC(=O)c3ccc(N)cc3)c2)cc1C,0.5,?,10.7*,-4.1
COc1ccc(C(=O)NC(=S)NNC(=O)c2ccc(C)cc2)cc1,·,106.7*,0.7,·
CCOC(=O)c1cc([N+](=O)[O-])c([N+](=O)[O-])cc1NC(C)=O,-0.2,106.4*,-0.8,-31.9
CC1(OC(=O)c2cccs2)C(=O)C=C2C=C(C3CC3)OC=C2C1=O (centres undefined),·,5.4,111.9*,·
CCCOc1ccc(C(=O)NNC(=S)NC(=O)c2ccco2)cc1,1.9,78.3*,0.1,-6.6
CCc1cccc(C)c1NC(=S)NCc1ccc2c(c1)cc(C)n2C,·,124.1*,0.1,-22.6
O=C(Cc1ccccc1)Nc1nnc(SCC(=O)NC2CCCC2)s1,0.7,-0.9,-0.3,1.7
CCCS(=O)(=O)c1ccc(COC(=O)Cc2ccc([N+](=O)[O-])cc2)cc1,·,0.2,-9.8,·
Cc1c(Cl)cccc1NC(=S)N/N=C/c1ccccc1Cl,0.1,1.4,40.7*,0.0
SMILES,L929 necroptosis,Calb FLC,HIF act,TNF necrop inh
CC(=O)Nc1cccc(-c2csc(Nc3ccc(C)cn3)n2)c1,3.4,90.7*,1.2,-1.1
CC(C)=C1C(=O)NN(c2ccc(F)c(Cl)c2)C1=O,0.5,101.3*,-0.2,-2.8
Cc1ccc(/C=N/Nc2cn[nH]c(=O)n2)o1,5.2,-3.0,0.0,-1.0
COc1ccc([N+](=O)[O-])cc1NC(=O)CSCc1ccc(Br)cc1,0.3,-19.7,0.1,9.4
c1ccc(-c2ccccc2OCCCN2CCCCCC2)cc1,-0.3,89.6*,0.1,3.2
O=C(Nc1ccc(N2CCN(C(=O)c3ccco3)CC2)cc1)c1ccco1,1.6,7.8,0.4,3.2
O=C(c1ccco1)N1CCN(c2ncnc3c(-c4ccccc4)nsc23)CC1,-0.2,89.0*,4.6,-1.5
O=C(Oc1ccc(C(=S)N2CCOCC2)cc1Cl)c1ccccc1F,·,-5.1,1.2,·
O=C1NC(=Nc2ccccc2Cl)S/C1=C\c1cccc([N+](=O)[O-])c1O,·,94.9*,-1.4,·
Cc1ccc(NC(=O)COc2ccccc2)cc1S(=O)(=O)N1CCCCCC1,·,·,-0.7,·
CC(=O)N(c1ccccc1)c1nnc(-c2cnc(C)cn2)s1,36.9,-5.6,1.9,76.4*
C=CCc1c(C)c(C#N)c2nc3ccccc3n2c1NCCN(C)C,0.0,91.2*,-0.4,1.8
